Results from PubChem BioAssay (Tox21).
Results filed as inconclusive are left out. Calls of active or inactive are those of the source. The call rests on the fitted dose curve; in most records, active means well fitted curve in the direction sought with a large enough effect in the repeat runs; inconclusive means weak or mixed curves; inactive means no such curve, though single readings can be large; an effect the other way counts as inactive or inconclusive.

tested on: not listed separately; assay: qHTS assay to identify small molecule agonists of the estrogen related receptor signaling pathway with the pleiotropic PPARgamma coactivator (PGC) (AID 1224823); conditions: ERR/PGC reporter cell line, luciferase agonist mode; series mostly up to 46.1 µM; activation: at the top concentration
Method in brief: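 Compounds dissolved in DMSO are added by pin tool to PGC/ERR cells that have settled for 6 h, and incubation continues 18 h at 37 C. Reporter output is measured as One-Glo luminescence.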
On the % scale 0 is the no-effect control and ±100 the full control effect.

Row | Compound | activation
1 | CC(C)N(CCC(=O)c1ccc2ccccc2c1)Cc1ccccc1 | -12.2% (inactive)
2 | C=CCN1CCc2c(cc(O)c(O)c2Cl)C(c2ccccc2)C1 (configuration not stated) | -6.07% (inactive)
3 | COc1cccc2c1[C@@H]1CN(CCCCn3c(=O)[nH]c4c(sc5ncc(-c6ccccc6)nc54)c3=O)C[C@@H]1CO2 | -4.14% (inactive)
4 | Oc1cc2c(cc1O)CN(C(=S)NCCc1ccc(Cl)cc1)CCC2 | 23.1% (inactive)
5 | CCN(c1nc(N)c(C(=O)N=C(N)N)nc1Cl)C(C)C | -10.2% (inactive)
6 | O=c1oc(Cl)c(Cl)c2ccccc12 | -21.9% (inactive)
7 | COC(=O)C1=C(C)NC(C)=C(C(=O)OC)C1c1cccc(NC(=O)NCCCN2CCC(c3cccc(OC)c3)CC2)c1 | -27.7% (inactive)
8 | NS(=O)(=O)C#Cc1ccccc1 | -32.2% (inactive)
9 | O=C(CCCCCN1CCN(c2ccccc2-c2ccccc2)CC1)NC1CCCc2ccccc21 (configuration not stated) | -15% (inactive)
10 | COc1ccccc1N1CCN(CCCCNC(=O)c2ccc3ccccc3c2)CC1 | -11.7% (inactive)
11 | CC[C@@H](C)[C@H]1O[C@]2(CC[C@@H]1C)C[C@@H]1C[C@@H](C/C=C(\C)[C@@H](O[C@H]3C[C@H](OC)[C@@H](O[C@H]4C[C@H](OC)[C@@H](O)[C@H](C)O4)[C@H](C)O3)[C@@H](C)/C=C/C=C3\CO[C@@H]4[C@H](O)C(C)=C[C@@H](C(=O)O1)[C@]34O)O2 | -28.5% (inactive)
12 | CCCCN(CC)c1nc(C)nc2c1c(C)cn2-c1c(C)cc(C)cc1C | -29.3% (inactive)
13 | O=C1NC(=O)c2c1c(-c1ccccc1)cc1[nH]c3ccc(O)cc3c21 | 15.3% (inactive)
14 | CCOC(=O)N1CCN(/[N+]([O-])=N/Oc2ccc([N+](=O)[O-])cc2[N+](=O)[O-])CC1 | -35.7% (inactive)

tested on: not listed separately; assay: qHTS assay to identify small molecule antagonists of the estrogen related receptor (ERR) signaling pathway from Tox21 library - cell viability counter screen (AID 1224834); conditions: ERR reporter cells viability, CellTiter-Fluor, 17.5 h; series mostly up to 92.4 µM; viability change, negative = cytotoxic: at the top concentration; further: nearly all actives have a fitted effect of over 30% in size; further: potency means the concentration at half of the fitted maximal effect
Method in brief: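 Multiplexed viability counter screen in ERR cells: 17.5 h compound exposure at 37 C, CellTiter-Fluor added, 30 min at 37 C/5% CO2, fluorescence read.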

Row | Compound | Potency | viability change, negative = cytotoxic
15 | CN(C)CCOc1ccc(/C(=C(/CCCl)c2ccccc2)c2ccccc2)cc1 | 51 µM (active) | 
16 | Nc1ccc2c(S(=O)(=O)O)cccc2c1S(=O)(=O)O |  | 1.32% [at 42.5 µM] (inactive)
17 | CN1CCN(CCCN2c3ccccc3Sc3ccc(C(F)(F)F)cc32)CC1 | 29.8 µM (active) | 
18 | CN1CCN(CCCN2c3ccccc3Sc3ccc(Cl)cc32)CC1 | 29.8 µM (active) | 

molecular target: Luciferin 4-monooxygenase (Photinus pyralis) (UniProt P08659); assay: qHTS assay to identify small molecule inhibitors of firefly luciferase (AID 1224835); further: nearly all actives have a fitted effect of over 25% in size; conditions: purified P. pyralis luciferase, luminescence inhibition; series mostly up to 115 µM; activity change, negative = inhibition: at the top concentration
Sequence (P08659 whole entry, looked up): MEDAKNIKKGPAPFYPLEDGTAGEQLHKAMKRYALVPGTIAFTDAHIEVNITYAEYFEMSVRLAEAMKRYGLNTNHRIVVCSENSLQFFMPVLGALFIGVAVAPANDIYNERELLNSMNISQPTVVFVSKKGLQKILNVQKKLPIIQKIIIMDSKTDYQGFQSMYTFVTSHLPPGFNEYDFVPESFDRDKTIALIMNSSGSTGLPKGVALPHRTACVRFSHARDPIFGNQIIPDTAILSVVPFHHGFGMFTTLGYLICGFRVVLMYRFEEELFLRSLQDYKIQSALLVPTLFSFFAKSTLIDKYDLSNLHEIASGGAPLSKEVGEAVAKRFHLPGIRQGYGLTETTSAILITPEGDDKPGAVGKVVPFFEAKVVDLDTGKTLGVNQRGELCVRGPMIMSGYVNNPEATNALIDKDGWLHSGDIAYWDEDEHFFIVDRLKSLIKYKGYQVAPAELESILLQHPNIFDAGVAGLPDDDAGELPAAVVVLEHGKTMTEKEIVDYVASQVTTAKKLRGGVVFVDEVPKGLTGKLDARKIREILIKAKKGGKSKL
Method in brief: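 Inhibition of purified Photinus luciferase is measured by luminescence. Substrate levels (D-luciferin, ATP) sit at their KM values. Each compound is tested in a concentration series.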

Row | Compound | activity change, negative = inhibition
19 | CN(C)CCOc1ccc(/C(=C(/CCCl)c2ccccc2)c2ccccc2)cc1 | 2.16% (inactive)
20 | Nc1ccc2c(S(=O)(=O)O)cccc2c1S(=O)(=O)O | -9.36% [at 52.9 µM] (inactive)
21 | CN1CCN(CCCN2c3ccccc3Sc3ccc(C(F)(F)F)cc32)CC1 | 3.04% [at 52.9 µM] (inactive)
22 | CN1CCN(CCCN2c3ccccc3Sc3ccc(Cl)cc32)CC1 | 0.877% [at 52.9 µM] (inactive)
